Numbering of substitutions follows the chain as printed.
Assays:
Assay in all cases: protein-binding microarray (PBM); PBM: ~300 nM protein, 6 mM HEPES pH 7.8, 80 mM KCl, 0.5 mM EDTA, 0.5 mM EGTA, 6% glycerol, 35 ng/ul poly-dIdC, 1% milk, 1 h, room temperature; Ap Aiptasia and Nv Nematostella (sea anemones) / Co Capsaspora / Aq Amphimedon (sponge) / Dm Drosophila / Hu human; RHD is the Rel homology domain; high values mean tight binding
Details in all cases: dsDNA, one strand shown
GST-Ap-NF-kB RHD = target: T1, GST-Ap-NF-kB RHD (Exaiptasia pallida (Aiptasia), UniProt A0A913YAJ5 2-422)
T1 sequence: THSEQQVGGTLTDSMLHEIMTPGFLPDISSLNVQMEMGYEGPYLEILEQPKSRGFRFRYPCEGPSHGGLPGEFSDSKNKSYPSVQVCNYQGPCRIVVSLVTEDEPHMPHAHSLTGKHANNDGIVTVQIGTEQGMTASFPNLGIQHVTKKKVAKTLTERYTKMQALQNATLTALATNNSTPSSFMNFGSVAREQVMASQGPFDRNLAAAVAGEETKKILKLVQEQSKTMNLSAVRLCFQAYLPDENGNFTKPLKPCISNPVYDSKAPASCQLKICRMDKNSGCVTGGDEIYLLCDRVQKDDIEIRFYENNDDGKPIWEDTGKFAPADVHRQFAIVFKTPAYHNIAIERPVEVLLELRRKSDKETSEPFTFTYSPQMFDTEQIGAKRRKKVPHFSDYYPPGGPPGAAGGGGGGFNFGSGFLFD

[1] = target: T2, GST-Nv-NF-kB (Cys allele) (Nematostella vectensis, UniProt E5G601 2-411)
T2 sequence: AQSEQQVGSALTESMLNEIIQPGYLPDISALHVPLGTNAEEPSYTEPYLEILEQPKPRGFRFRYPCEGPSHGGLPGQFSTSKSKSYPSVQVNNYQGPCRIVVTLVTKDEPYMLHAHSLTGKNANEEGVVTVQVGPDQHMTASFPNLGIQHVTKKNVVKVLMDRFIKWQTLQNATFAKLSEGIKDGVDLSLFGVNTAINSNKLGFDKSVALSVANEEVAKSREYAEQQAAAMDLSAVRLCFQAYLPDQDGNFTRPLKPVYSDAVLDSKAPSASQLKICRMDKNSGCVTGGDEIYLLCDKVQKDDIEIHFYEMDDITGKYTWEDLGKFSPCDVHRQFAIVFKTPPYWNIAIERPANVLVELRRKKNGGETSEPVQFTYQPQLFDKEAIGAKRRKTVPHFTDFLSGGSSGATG

[2] = target: T3, GST-Nv-NF-kB (Ser allele) (Nematostella vectensis, UniProt A7UNT2 2-411)
T3 sequence: T2 sequence with Q21R, C66S, S207N, E215Q, V217A, E225K, A268E, D399E

GST-Co-NF-kB = target: T4, GST-Co-NF-kB (Capsaspora owczarzaki, UniProt F1ARL5 200-546)
T4 sequence: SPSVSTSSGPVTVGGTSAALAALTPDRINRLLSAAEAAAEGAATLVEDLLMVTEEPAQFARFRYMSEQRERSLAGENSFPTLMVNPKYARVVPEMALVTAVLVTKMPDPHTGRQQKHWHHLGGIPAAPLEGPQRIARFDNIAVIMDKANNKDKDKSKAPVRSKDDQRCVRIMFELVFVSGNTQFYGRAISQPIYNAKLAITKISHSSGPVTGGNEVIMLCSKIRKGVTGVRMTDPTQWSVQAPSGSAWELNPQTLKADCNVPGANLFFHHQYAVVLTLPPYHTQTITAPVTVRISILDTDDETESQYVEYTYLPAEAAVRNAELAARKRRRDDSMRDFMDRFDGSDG

GST-Aq-NF-kB = target: T5, GST-Aq-NF-kB (Amphimedon queenslandica, UniProt A9Y5G7 2-389)
T5 sequence: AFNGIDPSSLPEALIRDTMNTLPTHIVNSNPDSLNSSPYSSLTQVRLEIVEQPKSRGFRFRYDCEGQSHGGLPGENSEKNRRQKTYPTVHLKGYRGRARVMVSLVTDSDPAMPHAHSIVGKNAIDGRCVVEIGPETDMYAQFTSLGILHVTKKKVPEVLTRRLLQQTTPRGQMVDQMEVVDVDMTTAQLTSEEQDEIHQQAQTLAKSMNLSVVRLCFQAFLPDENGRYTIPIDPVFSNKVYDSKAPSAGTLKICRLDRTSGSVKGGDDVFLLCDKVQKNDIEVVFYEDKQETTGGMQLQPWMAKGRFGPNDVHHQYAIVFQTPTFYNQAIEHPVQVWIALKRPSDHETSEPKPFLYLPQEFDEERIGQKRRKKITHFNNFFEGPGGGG

GST-Dm-Relish = target: T6, GST-Dm-Relish (Drosophila melanogaster, UniProt Q94527 99-473)
T6 sequence: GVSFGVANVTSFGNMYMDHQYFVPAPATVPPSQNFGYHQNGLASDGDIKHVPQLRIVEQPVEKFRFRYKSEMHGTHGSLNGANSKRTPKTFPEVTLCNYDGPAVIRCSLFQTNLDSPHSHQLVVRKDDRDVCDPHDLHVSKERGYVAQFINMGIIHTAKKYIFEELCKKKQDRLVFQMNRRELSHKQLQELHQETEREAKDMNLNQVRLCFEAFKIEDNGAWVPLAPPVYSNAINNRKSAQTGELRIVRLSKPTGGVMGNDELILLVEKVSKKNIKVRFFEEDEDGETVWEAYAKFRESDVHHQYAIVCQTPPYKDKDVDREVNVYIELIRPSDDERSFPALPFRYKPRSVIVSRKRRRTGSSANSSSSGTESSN

Sequence | binding signal (GST-Ap-NF-kB RHD) [z-score] | binding signal [1] [z-score] | binding signal [2] [z-score] | binding signal (GST-Co-NF-kB) [z-score] | binding signal (GST-Aq-NF-kB) [z-score] | binding signal (GST-Dm-Relish) [z-score]
CCGATTAACATCAGCATTTTCCCTGATGTTAATCGGGTCTTGATTCGCTTGACGCTGCTG | 3.21 | 4.61 | 6.85 | 3.96 | 3.68 | –
CCGATTAACATCAAATATTTCCCTGATGTTAATCGGGTCTTGATTCGCTTGACGCTGCTG | 3.87 | 6.57 | 6.99 | 5.89 | 6.66 | 4.25
CCGATTAACATCAACGGGAACTCTGATGTTAATCGGGTCTTGATTCGCTTGACGCTGCTG | 2.34 | 1.64 | 1.08 | 1.78 | 2.25 | 1.77
CCGATTAACATCAGGGGAGATTATGATGTTAATCGGGTCTTGATTCGCTTGACGCTGCTG | 6.83 | 5.48 | 6.7 | 5.91 | 4.52 | 2.68
CCGATTAACATCAGGGGATAATATGATGTTAATCGGGTCTTGATTCGCTTGACGCTGCTG | 5.41 | 5.47 | 7.02 | 5.65 | 4.59 | 2.58
CCGATTAACATCACAATTTTCCCTGATGTTAATCGGGTCTTGATTCGCTTGACGCTGCTG | 4.54 | 6.45 | 7.95 | 5.61 | 5.58 | 2.17
CCGATTAACATCACTATTTTCCCTGATGTTAATCGGGTCTTGATTCGCTTGACGCTGCTG | 3.72 | 4.96 | 6.91 | 5.27 | 3.51 | 1.52
CCGATTAACATCACAAATTTCCCTGATGTTAATCGGGTCTTGATTCGCTTGACGCTGCTG | 4.62 | 6.4 | 6.92 | 5.22 | 6.5 | 3.72
CCGATTAACATCAGCATGGGAAATGATGTTAATCGGGTCTTGATTCGCTTGACGCTGCTG | 1.97 | 2.72 | 2.33 | 1.93 | 1.67 | –
CCGATTAACATCAACGTGGGGCGTGATGTTAATCGGGTCTTGATTCGCTTGACGCTGCTG | 1.07 | 1.14 | 1.09 | 1.11 | 1.15 | –
CCGATTAACATCAATTTCCCGTATGATGTTAATCGGGTCTTGATTCGCTTGACGCTGCTG | 2.46 | 4.12 | 4.4 | 3.1 | 3.17 | 1.58
CCGATTAACATCAAATAATTCCCTGATGTTAATCGGGTCTTGATTCGCTTGACGCTGCTG | 4.23 | 7.21 | 7.13 | 5.48 | 6.69 | 4.85
CCGATTAACATCAGGATTTTCCCTGATGTTAATCGGGTCTTGATTCGCTTGACGCTGCTG | 5.75 | 8.01 | 7.34 | 3.97 | 8.92 | 4.83
CCGATTAACATCAGGGGATTAAATGATGTTAATCGGGTCTTGATTCGCTTGACGCTGCTG | 4.91 | 6.29 | 7.01 | 3.71 | 5.21 | 5.28
CCGATTAACATCAGAAATCCCAATGATGTTAATCGGGTCTTGATTCGCTTGACGCTGCTG | 2.44 | 2.13 | 1.82 | 1.84 | 2.14 | 5.13
CCGATTAACATCACGAAATTCCCTGATGTTAATCGGGTCTTGATTCGCTTGACGCTGCTG | 4.84 | 6.78 | 7.28 | 4.17 | 5.74 | 4.59
CCGATTAACATCAAGGGAAAAATTGATGTTAATCGGGTCTTGATTCGCTTGACGCTGCTG | 3.76 | 6.35 | 7 | 5.22 | 5.11 | 1.89
CCGATTAACATCAAGCCCCCCCATGATGTTAATCGGGTCTTGATTCGCTTGACGCTGCTG | 4.83 | 3.07 | 3.1 | 3.51 | 3.85 | 3.97
CCGATTAACATCAGGGAAAAAAATGATGTTAATCGGGTCTTGATTCGCTTGACGCTGCTG | 3.48 | 5.81 | 7.5 | 5.71 | 4.63 | 2.19
CCGATTAACATCACTCTTTCCCCTGATGTTAATCGGGTCTTGATTCGCTTGACGCTGCTG | 4.86 | 5.44 | 7.19 | 6.1 | 4.18 | 1.95
CCGATTAACATCACTTTTTTCCCTGATGTTAATCGGGTCTTGATTCGCTTGACGCTGCTG | 2.9 | 4.9 | 6.59 | 6.08 | 3.49 | 2.28
CCGATTAACATCAAACTTTTCCCTGATGTTAATCGGGTCTTGATTCGCTTGACGCTGCTG | 3.37 | 5.66 | 6.83 | 4.78 | 4.63 | 1.45
CCGATTAACATCACGGGGGGGAATGATGTTAATCGGGTCTTGATTCGCTTGACGCTGCTG | 6.98 | 5.54 | 6.1 | 9.46 | 5.91 | 5.39

— publication PMC5700166
